{"source": "PubChem BioAssay AID1159580", "about": "(chemical genetic matrix, 2015)", "test": "chemical genetic growth profiling, strain panel (AID 1159580);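 note: tested at 20 µM; growth read once vehicle control cultures reached saturation at 30 °C; 1 = growth at the plate median or of vehicle wells; lower values mean less growth of the strain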", "settings": "S. cerevisiae deletion strains, growth OD", "note": "Where “and” joins values, the source holds several entries; their conditions need not be identical. Equal entries are not always repeated. Among all 5,500 compounds or so, about 2,000 (36%) were called active. Roughly 18% stayed inconclusive and do not appear here. This is one part of the list. Unmarked numbers belong to inactive results. Cut-off read from the data, not from the text of the source: active = normalized growth mostly below about 0.91 (no sharp cut-off); inconclusive = no clear call, values can overlap the other calls; inactive = mostly above about 0.92.", "data": [{"smiles": "OC(CCN1CCCCC1)(c1ccccc1)C1CCCCC1", "note": "(stereo unspecified)", "values": [{"measurement": "normalized growth", "setting": "locus YAL013W, strain DEP1, active compounds read low", "value": 1.01}, {"measurement": "normalized growth", "setting": "locus YAL021C, strain ccr4, active compounds read low", "value": 0.968}, {"measurement": "normalized growth", "setting": "locus YAL026C, strain drs2, active compounds read low", "value": 0.994}, {"measurement": "normalized growth", "setting": "locus YAL030W, strain snc1, active compounds read low", "value": 0.97}, {"measurement": "normalized growth", "setting": "locus YAL040C, strain CLN3, active compounds read low", "value": 1.06}, {"measurement": "normalized growth", "setting": "locus YBL061C, strain skt5, active compounds read low", "value": 0.979}, {"measurement": "normalized growth", "setting": "locus YBR009C, strain hhf1, active compounds read low", "value": 0.993}, {"measurement": "normalized growth", "setting": "locus YBR021W, strain FUR4, active compounds read low", "value": 0.998}, {"measurement": "normalized growth", "setting": "locus YBR023C, strain chs3, active compounds read low", "value": 0.977}, {"measurement": "normalized growth", "setting": "locus YBR171W, strain sec66, active compounds read low", "value": 0.974}, {"measurement": "normalized growth", "setting": "locus YBR229C, strain ROT2, active compounds read low", "value": 1.01}, {"measurement": "normalized growth", "setting": "locus YBR231C, strain swc5, active compounds read low", "value": 0.957}, {"measurement": "normalized growth", "setting": "locus YBR279W, strain paf1, active compounds read low", "value": 0.984}, {"measurement": "normalized growth", "setting": "locus YCL011C, strain gbp2, active compounds read low", "value": 0.978}, {"measurement": "normalized growth", "setting": "locus YCL016C, strain dcc1, active compounds read low", "value": 0.993}, {"measurement": "normalized growth", "setting": "locus YCL029C, strain bik1, active compounds read low", "value": 1}, {"measurement": "normalized growth", "setting": "locus YCL061C, strain MRC1 (second series), active compounds read low", "value": 0.981}, {"measurement": "normalized growth", "setting": "locus YCL061C, strain MRC1, active compounds read low", "value": 0.966}, {"measurement": "normalized growth", "setting": "locus YCL069W, strain vba3, active compounds read low", "value": 0.974}, {"measurement": "normalized growth", "setting": "locus YCR088W, strain abp1, active compounds read low", "value": 0.98}, {"measurement": "normalized growth", "setting": "locus YDL005C, strain med2, active compounds read low", "value": 0.972}, {"measurement": "normalized growth", "setting": "locus YDL035C, strain GPR1, active compounds read low", "value": 1.01}, {"measurement": "normalized growth", "setting": "locus YDL040C, strain nat1, active compounds read low", "value": 0.98}, {"measurement": "normalized growth", "setting": "locus YDL074C, strain BRE1, active compounds read low", "value": 0.999}, {"measurement": "normalized growth", "setting": "locus YDL101C, strain DUN1, active compounds read low", "value": 1.01}, {"measurement": "normalized growth", "setting": "locus YDL134C, strain PPH21, active compounds read low", "value": 1.01}, {"measurement": "normalized growth", "setting": "locus YDL185W, strain tfp1, active compounds read low", "value": 1}, {"measurement": "normalized growth", "setting": "locus YDL192W, strain arf1, active compounds read low", "value": 1.01}, {"measurement": "normalized growth", "setting": "locus YDR001C, strain nth1, active compounds read low", "value": 0.969}, {"measurement": "normalized growth", "setting": "locus YDR069C, strain doa4, active compounds read low", "value": 0.948}, {"measurement": "normalized growth", "setting": "locus YDR101C, strain arx1, active compounds read low", "value": 0.995}, {"measurement": "normalized growth", "setting": "locus YDR137W, strain rgp1, active compounds read low", "value": 1.02}, {"measurement": "normalized growth", "setting": "locus YDR150W, strain NUM1, active compounds read low", "value": "1.02 and 0.996"}, {"measurement": "normalized growth", "setting": "locus YDR159W, strain sac3, active compounds read low", "value": 0.998}, {"measurement": "normalized growth", "setting": "locus YDR162C, strain NBP2, active compounds read low", "value": 1.01}, {"measurement": "normalized growth", "setting": "locus YDR195W, strain ref2", "value": 0.927}, {"measurement": "normalized growth", "setting": "locus YDR297W, strain sur2, active compounds read low", "value": 0.965}, {"measurement": "normalized growth", "setting": "locus YDR318W, strain mcm21, active compounds read low", "value": 0.991}, {"measurement": "normalized growth", "setting": "locus YDR334W, strain swr1, active compounds read low", "value": 0.975}, {"measurement": "normalized growth", "setting": "locus YDR335W, strain msn5, active compounds read low", "value": 0.975}, {"measurement": "normalized growth", "setting": "locus YDR363W, strain ESC2, active compounds read low", "value": 0.954}, {"measurement": "normalized growth", "setting": "locus YDR388W, active compounds read low", "value": 0.996}, {"measurement": "normalized growth", "setting": "locus YDR392W, strain spt3, active compounds read low", "value": 1.01}, {"measurement": "normalized growth", "setting": "locus YDR502C, strain sam2, active compounds read low", "value": 0.998}, {"measurement": "normalized growth", "setting": "locus YEL003W, strain gim4, active compounds read low", "value": 0.975}, {"measurement": "normalized growth", "setting": "locus YEL037C, strain rad23, active compounds read low", "value": 0.969}, {"measurement": "normalized growth", "setting": "locus YEL061C, strain CIN8 (second series), active compounds read low", "value": 0.974}, {"measurement": "normalized growth", "setting": "locus YEL061C, strain CIN8, active compounds read low", "value": 1.01}, {"measurement": "normalized growth", "setting": "locus YER002W, strain NOP16, active compounds read low", "value": 1.03}, {"measurement": "normalized growth", "setting": "locus YER015W, strain faa2, active compounds read low", "value": 0.976}, {"measurement": "normalized growth", "setting": "locus YER016W, strain bim1, active compounds read low", "value": 1}, {"measurement": "normalized growth", "setting": "locus YER110C, active compounds read low", "value": 1}, {"measurement": "normalized growth", "setting": "locus YER111C, strain swi4, active compounds read low", "value": 0.961}, {"measurement": "normalized growth", "setting": "locus YER155C, strain BEM2 (second series), active compounds read low", "value": 0.929}, {"measurement": "normalized growth", "setting": "locus YER155C, strain BEM2, active compounds read low", "value": "0.791 (active)"}, {"measurement": "normalized growth", "setting": "locus YER167W, strain BCK2, active compounds read low", "value": 1.01}, {"measurement": "normalized growth", "setting": "locus YFR010W, strain ubp6, active compounds read low", "value": 0.975}, {"measurement": "normalized growth", "setting": "locus YGL078C, strain dbp3, active compounds read low", "value": 0.991}, {"measurement": "normalized growth", "setting": "locus YGL086W, strain mad1, active compounds read low", "value": 0.993}, {"measurement": "normalized growth", "setting": "locus YGL167C, strain pmr1, active compounds read low", "value": 0.961}, {"measurement": "normalized growth", "setting": "locus YGL173C, strain kem1, active compounds read low", "value": 0.934}, {"measurement": "normalized growth", "setting": "locus YGL227W, strain vid30, active compounds read low", "value": 0.982}, {"measurement": "normalized growth", "setting": "locus YGL240W, strain doc1, active compounds read low", "value": 0.961}, {"measurement": "normalized growth", "setting": "locus YGL248W, strain PDE1, active compounds read low", "value": 1.01}, {"measurement": "normalized growth", "setting": "locus YGL253W, strain hxk2, active compounds read low", "value": 0.97}, {"measurement": "normalized growth", "setting": "locus YGR078C, strain PAC10, active compounds read low", "value": 0.996}, {"measurement": "normalized growth", "setting": "locus YGR135W, strain pre9, active compounds read low", "value": 0.985}, {"measurement": "normalized growth", "setting": "locus YGR229C, strain SMI1, active compounds read low", "value": "1 and 0.945"}, {"measurement": "normalized growth", "setting": "locus YGR252W, strain gcn5, active compounds read low", "value": 0.975}, {"measurement": "normalized growth", "setting": "locus YHR013C, strain ard1, active compounds read low", "value": 0.971}, {"measurement": "normalized growth", "setting": "locus YHR027C, strain rpn1, active compounds read low", "value": 0.988}, {"measurement": "normalized growth", "setting": "locus YHR030C, strain SLT2, active compounds read low", "value": "1.02 and 0.961"}, {"measurement": "normalized growth", "setting": "locus YHR079C, strain IRE1 (second series), active compounds read low", "value": 0.992}, {"measurement": "normalized growth", "setting": "locus YHR079C, strain IRE1, active compounds read low", "value": 0.99}, {"measurement": "normalized growth", "setting": "locus YHR094C, strain hxt1, active compounds read low", "value": 1}, {"measurement": "normalized growth", "setting": "locus YHR129C, strain ARP1, active compounds read low", "value": 1.01}, {"measurement": "normalized growth", "setting": "locus YHR142W, strain chs7, active compounds read low", "value": 0.978}, {"measurement": "normalized growth", "setting": "locus YHR200W, strain rpn10, active compounds read low", "value": 1}, {"measurement": "normalized growth", "setting": "locus YIL066C, strain RNR3, active compounds read low", "value": 1.01}, {"measurement": "normalized growth", "setting": "locus YIL073C, strain SPO22, active compounds read low", "value": 1.05}, {"measurement": "normalized growth", "setting": "locus YIL125W, strain kgd1, active compounds read low", "value": 1}, {"measurement": "normalized growth", "setting": "locus YIR030C, strain dcg1, active compounds read low", "value": 0.999}, {"measurement": "normalized growth", "setting": "locus YJL092W, strain hpr5, active compounds read low", "value": 0.954}, {"measurement": "normalized growth", "setting": "locus YJL095W, strain BCK1 (second series), active compounds read low", "value": 0.971}, {"measurement": "normalized growth", "setting": "locus YJL095W, strain BCK1, active compounds read low", "value": "0.984 and 0.98"}, {"measurement": "normalized growth", "setting": "locus YJL115W, strain asf1, active compounds read low", "value": 0.961}, {"measurement": "normalized growth", "setting": "locus YJL129C, strain trk1, active compounds read low", "value": 0.953}, {"measurement": "normalized growth", "setting": "locus YJL134W, strain LCB3, active compounds read low", "value": 1.01}, {"measurement": "normalized growth", "setting": "locus YJL154C, strain vps35, active compounds read low", "value": 0.971}, {"measurement": "normalized growth", "setting": "locus YJL164C, strain tpk1, active compounds read low", "value": 1.01}, {"measurement": "normalized growth", "setting": "locus YJL166W, strain qcr8, active compounds read low", "value": 0.925}, {"measurement": "normalized growth", "setting": "locus YJL168C, strain set2, active compounds read low", "value": 0.991}, {"measurement": "normalized growth", "setting": "locus YJL187C, strain SWE1 (second series), active compounds read low", "value": 1.01}, {"measurement": "normalized growth", "setting": "locus YJL187C, strain SWE1, active compounds read low", "value": 0.975}, {"measurement": "normalized growth", "setting": "locus YJR043C, strain POL32, active compounds read low", "value": 1.01}, {"measurement": "normalized growth", "setting": "locus YJR066W, strain TOR1, active compounds read low", "value": 0.93}]}]}
